Active and inactive are the calls of the source. Rule for the calls: active = hit-call score of the fitted dose curve at least 0.9, where 1 is the maximum; inactive = score below 0.9.
Experiment: ATG_PXRE_CIS: Attagene CIS-FACTORIAL HepG2 Assay for human Pregnane X Receptor Element (PXRE) (AID 2282957)
Conditions: HepG2 Attagene CIS-FACTORIAL PXRE reporter, mRNA; actives raise or lower the signal
Procedure, shortened: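 Bidirectional activity, baselined to DMSO, derived from reporter mRNA fluorescence (RT-PCR plus capillary electrophoresis) in HepG2 cells bearing cis-promoter reporter units, 24 h exposure.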

| Compound | outcome | AC50 |
| --- | --- | --- |
| COc1cc(-c2nc(NC(=O)c3cc4cc(C)cc(C)c4n3CC(=O)O)sc2CCC2CCCCC2)c(OC)cc1Cl | inactive | – |
| CCCCCCCCCCCC(=O)OC | inactive | – |
| COCCOCCOC | inactive | – |
| CCCCCCCCCCO | inactive | – |
| CCOC(=O)C(C)(C)Oc1ccc(Cl)cc1 | inactive | – |
| CC(CO)OC(C)CO (centres undefined) (tested in a mixture with another compound) | inactive | – |
| CCc1c(C(=O)NN2CCCCC2)nn(-c2ccc(Cl)cc2Cl)c1-c1ccc(Br)cc1 | – | 0.147 µM (active) |
| CNC(=O)[C@H]1O[C@@H](n2cnc3c(NCc4cc(Cl)ccc4OCc4cc(C)no4)ncnc32)[C@H](O)[C@@H]1N | inactive | – |
| C[Si]1(C)O[Si](C)(C)O[Si](C)(C)O[Si](C)(C)O1 | – | 26.6 µM (active) |
| CCCCc1ccc2c(n1)[C@@H](c1ccc(OC)cc1C[C@H](C)C(=O)O)[C@H](C(=O)O)[C@H]2c1ccc2c(c1)OCO2 | inactive | – |
| O=C(O)CCCCC(=O)O | – | 55 µM (active) |
| CCCCN(CCCC)CCCC | – | 26.5 µM (active) |
| CN[C@H]1CC[C@@H](c2ccc(Cl)c(Cl)c2)c2ccc(S(N)(=O)=O)cc21 | inactive | – |
| Cc1cc(=O)[nH]c(=S)[nH]1 | inactive | – |
| Cc1nc(-c2ccc3c(c2)CCN(CCC2CCC(NC(=O)/C=C/c4ccc(F)cc4)CC2)CC3)no1 (centres undefined) | inactive | – |
| Cc1ccc(Cl)cc1 | inactive | – |
| NC(=O)Cn1c(=O)cc(CCN2CCN(c3nccc4sccc34)CC2)c2ccc(F)cc21 | – | 5.72 µM (active) |
| Cc1ccccc1Cl | inactive | – |
| COc1cc(/C=C/C(=O)CC(=O)/C=C/c2ccc(O)c(OC)c2)ccc1O | – | 60.4 µM (active) |

From PubChem BioAssay (EPA / NIEHS)
